In PubChem BioAssay (NCATS):
Records with an inconclusive call do not appear. Unmarked numbers belong to inactive results. The source made the active and inactive calls. The call rests on the fitted dose curve; in most records, active means well fitted inhibition curve with a large enough effect; inconclusive means small, poorly fitted or top-dose-only effect; inactive means no such curve, though single readings can be large or run the other way.

Target: Cytochrome P450 2C9 (Homo sapiens) (UniProt P11712)
Sequence (P11712 whole entry, looked up): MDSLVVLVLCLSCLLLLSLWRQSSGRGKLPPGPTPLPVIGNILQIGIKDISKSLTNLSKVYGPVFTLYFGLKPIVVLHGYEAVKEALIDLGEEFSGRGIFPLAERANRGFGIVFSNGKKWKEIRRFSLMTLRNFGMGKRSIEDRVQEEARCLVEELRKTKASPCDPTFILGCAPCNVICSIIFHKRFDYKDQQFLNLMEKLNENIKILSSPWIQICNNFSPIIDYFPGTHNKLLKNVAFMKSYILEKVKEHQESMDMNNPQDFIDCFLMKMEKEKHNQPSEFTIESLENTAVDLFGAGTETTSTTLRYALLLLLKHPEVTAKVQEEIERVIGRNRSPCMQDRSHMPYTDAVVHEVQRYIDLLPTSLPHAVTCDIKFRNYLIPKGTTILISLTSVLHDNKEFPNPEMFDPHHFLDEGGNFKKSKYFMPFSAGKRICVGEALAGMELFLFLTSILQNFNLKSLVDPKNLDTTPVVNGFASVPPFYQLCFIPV
Assay: qHTS Assay for Inhibitors and Substrates of Cytochrome P450 2C9 (AID 883); further: nearly all actives have a fitted effect of over 60% in size
Conditions: recombinant CYP2C9, luciferin-H luminescence, 60 min; series mostly up to 57.1 µM
In short: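 Signal: luciferase luminescence reporting luciferin produced by CYP2C9. Conditions: 10nM enzyme, Luciferin-H 100uM at KM, 25mM KPO4, 37C, 60 min NADPH-driven reaction. Reference: 57uM sulphaphenazole as 100% inhibition.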
On the % scale 0 is the no-effect control and ±100 the full control effect; potency means the concentration at half of the fitted maximal effect.

SMILES | Potency | activity change, negative = inhibition
COc1ccccc1CCn1c(=O)c(-c2cccc(F)c2)nc2cncnc21 | 2.51 µM (active) | –
COc1cccc(-c2nc(NCc3ccccc3)c3ccccc3n2)c1 | 1.26 µM (active) | –
c1ccc(Nc2cc(-c3ccoc3)ncn2)cc1 | – | -13.3% [at 2.29 µM]
CN(C)c1ncc2nc(-c3ccc(F)cc3)c(=O)n(Cc3ccc(F)cc3)c2n1 | inactive | –
